# Calls of active or inactive are those of the source. Where a call stands in place of a potency, no number is given. Calls follow the shape of the dose curve; as a rule, active = well fitted curve in the direction sought with a large enough effect in the repeat runs; inconclusive = weak or mixed curves; inactive = flat fitted curve, though single readings scatter.
# Experiment: qHTS assay to test for compound auto fluorescence at 535 nm (green) in HEK293 cells (AID 720680)
# Conditions: green autofluorescence 485/535 nm; series mostly up to 91.3 µM
SMILES,outcome,"fluorescence, % of fluorescein"
C=C(C)C(=O)OC(C)C,inactive,–
OCC1CC2CC1C1CCC(CO)C21 (stereo unspecified),inactive,–
CCCCCCCCN(C)C,inactive,–
CC[C@H](C)[C@H](N)C(=O)O,inactive,–
CCN(CC)CCc1nc(-c2ccccc2)no1,–,-0.143% [at 18.6 µM] (inactive)
CCCCCCCCCCCCCCCC(=O)OC/C=C(C)/C=C/C=C(C)/C=C/C1=C(C)CCCC1(C)C,inactive,–
CCOC(=O)CC(=O)c1cc(F)c(Cl)nc1Cl,inactive,–
CC(=O)O[C@H]1C[C@@H]2CC[C@@H]3[C@H](CC[C@@]4(C)[C@H]3C[C@H]([N+]3(C)CCCCC3)[C@@H]4OC(C)=O)[C@@]2(C)C[C@@H]1N1CCCCC1,inactive,–
Cc1ccc(C)o1,inactive,–
CC(C)CCCC(C)CCO (stereo unspecified),inactive,–
COc1ccc2[nH]c(S(=O)Cc3ncc(C)c(OC)c3C)nc2n1 (stereo unspecified),inactive,–
NC(=S)N/N=C/c1cccnc1,inactive,–
CC(C)c1ccccc1C(C)C,inactive,–
NCc1ccccc1,inactive,–
CC(C)(C)c1ccc(S)cc1,inactive,–
CNS(=O)(=O)Cc1ccc2[nH]cc(CCN(C)C)c2c1,inactive,–
COc1ccccc1OC(=O)Oc1ccccc1OC,inactive,–
Cc1c(Cn2ccnc2)c2ccccc2n1CCC(=O)O,inactive,–
O=[N+]([O-])c1cc[n+]([O-])cc1,inactive,–

SMILES,outcome,"fluorescence, % of fluorescein"
CCOc1cc(OCC)c(C(=O)CCC(=O)O)cc1OCC,inactive,–
O=S(=O)(O)c1ccc(O)c2ncccc12,inactive,–
CC[C@]12CCCN3CCc4c(n(c5ccccc45)C(=O)C1)[C@@H]32,–,0.0475% [at 18.6 µM] (inactive)
CC(C)(C)C(=O)OCOP(=O)(COCCn1cnc2c(N)ncnc21)OCOC(=O)C(C)(C)C,inactive,–
N#CCc1cccc(C(F)(F)F)c1,inactive,–
O=C=NC1CCC(CC2CCC(N=C=O)CC2)CC1 (stereo unspecified),inactive,–
Cc1cc(NC(=O)C(=O)O)cc(C)c1Oc1ccc(O)c2c1CCC2,inactive,–
CC(C)CC=O,inactive,–
Nc1ccc(C(=O)Nc2ccccc2N)cc1,inactive,–
O=c1c2ccccc2nnn1CCl,inactive,–
Cc1ccc(C(C)c2ccc(C)c(C)c2)cc1C,inactive,–
C=CCCCCCC,inactive,–
CC(=O)N(O)CCCCCNC(=O)CCC(=O)N(O)CCCCCNC(=O)CCC(=O)N(O)CCCCCN,–,0.127% [at 18.6 µM] (inactive)
FC(F)(F)C(F)(F)C(F)(F)C(F)(F)C(F)(F)C(F)(F)CCI,inactive,–
COCCOCCOCCOCCOC,inactive,–
CCCCCCCCCC(=O)OCC,inactive,–
Cc1ccc(C(=O)C(C)CN2CCCCC2)cc1 (stereo unspecified),inactive,–
CCN(CCO)CCCC(C)Nc1ccnc2cc(Cl)ccc12 (stereo unspecified),inactive,–
Cc1cc(CC(=O)O)c(C)n1-c1ccc(Cl)cc1,inactive,–

# Experiment: qHTS assay to test for compound auto fluorescence at 460 nm (blue) in HEK293 cell free culture (AID 720681)
# Conditions: cell-free medium, autofluorescence 405/460 nm (blue); series mostly up to 91.3 µM
# Method in brief: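 Test compounds were pinned into cell-free culture medium (DMEM with 10% FBS) and fluorescence was read directly at Ex/Em 405/460 nm. Signals were expressed as fluorescence equivalents of triamterene, with DMSO vehicle as control.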
SMILES,Potency,"fluorescence, % of fluorescent control"
C=C(C)C(=O)OC(C)C,inactive,–
OCC1CC2CC1C1CCC(CO)C21 (stereo unspecified),inactive,–
CCCCCCCCN(C)C,inactive,–
CC[C@H](C)[C@H](N)C(=O)O,inactive,–
CCN(CC)CCc1nc(-c2ccccc2)no1,–,-0.0186% [at 18.6 µM] (inactive)
CCCCCCCCCCCCCCCC(=O)OC/C=C(C)/C=C/C=C(C)/C=C/C1=C(C)CCCC1(C)C,inactive,–
CCOC(=O)CC(=O)c1cc(F)c(Cl)nc1Cl,inactive,–
CC(=O)O[C@H]1C[C@@H]2CC[C@@H]3[C@H](CC[C@@]4(C)[C@H]3C[C@H]([N+]3(C)CCCCC3)[C@@H]4OC(C)=O)[C@@]2(C)C[C@@H]1N1CCCCC1,inactive,–
Cc1ccc(C)o1,inactive,–
CC(C)CCCC(C)CCO (stereo unspecified),inactive,–
COc1ccc2[nH]c(S(=O)Cc3ncc(C)c(OC)c3C)nc2n1 (stereo unspecified),inactive,–
NC(=S)N/N=C/c1cccnc1,inactive,–
CC(C)c1ccccc1C(C)C,inactive,–
NCc1ccccc1,inactive,–
CC(C)(C)c1ccc(S)cc1,inactive,–
CNS(=O)(=O)Cc1ccc2[nH]cc(CCN(C)C)c2c1,inactive,–
COc1ccccc1OC(=O)Oc1ccccc1OC,inactive,–
Cc1c(Cn2ccnc2)c2ccccc2n1CCC(=O)O,inactive,–
O=[N+]([O-])c1cc[n+]([O-])cc1,inactive,–

SMILES,Potency,"fluorescence, % of fluorescent control"
CCOc1cc(OCC)c(C(=O)CCC(=O)O)cc1OCC,inactive,–
O=S(=O)(O)c1ccc(O)c2ncccc12,inactive,–
CC[C@]12CCCN3CCc4c(n(c5ccccc45)C(=O)C1)[C@@H]32,–,-0.0431% [at 18.6 µM] (inactive)
CC(C)(C)C(=O)OCOP(=O)(COCCn1cnc2c(N)ncnc21)OCOC(=O)C(C)(C)C,inactive,–
N#CCc1cccc(C(F)(F)F)c1,inactive,–
O=C=NC1CCC(CC2CCC(N=C=O)CC2)CC1 (stereo unspecified),inactive,–
Cc1cc(NC(=O)C(=O)O)cc(C)c1Oc1ccc(O)c2c1CCC2,inactive,–
CC(C)CC=O,inactive,–
Nc1ccc(C(=O)Nc2ccccc2N)cc1,inactive,–
O=c1c2ccccc2nnn1CCl,inactive,–
Cc1ccc(C(C)c2ccc(C)c(C)c2)cc1C,inactive,–
C=CCCCCCC,inactive,–
CC(=O)N(O)CCCCCNC(=O)CCC(=O)N(O)CCCCCNC(=O)CCC(=O)N(O)CCCCCN,–,0.0573% [at 18.6 µM] (inactive)
FC(F)(F)C(F)(F)C(F)(F)C(F)(F)C(F)(F)C(F)(F)CCI,inactive,–
COCCOCCOCCOCCOC,inactive,–
CCCCCCCCCC(=O)OCC,inactive,–
Cc1ccc(C(=O)C(C)CN2CCCCC2)cc1 (stereo unspecified),inactive,–
CCN(CCO)CCCC(C)Nc1ccnc2cc(Cl)ccc12 (stereo unspecified),inactive,–
Cc1cc(CC(=O)O)c(C)n1-c1ccc(Cl)cc1,inactive,–
